Experimental data taken from PubChem BioAssay (Tox21).
Records with an inconclusive call do not appear. Entries that show only a call come without a potency. Calls of active or inactive are those of the source. Unless noted, calls follow the shape of the full dose curve.

target: Androgen receptor (Homo sapiens) (UniProt P10275); assay: qHTS assay to identify small molecule agonists of the androgen receptor (AR) signaling pathway in the presence of an antagonist (AID 1259381); conditions: MDA-kb2 MMTV-luciferase, AR agonist + nilutamide, 16 h; series mostly up to 92.4 µM; also: nearly all actives have a fitted effect of over 15% in size
Sequence (P10275 whole entry, looked up): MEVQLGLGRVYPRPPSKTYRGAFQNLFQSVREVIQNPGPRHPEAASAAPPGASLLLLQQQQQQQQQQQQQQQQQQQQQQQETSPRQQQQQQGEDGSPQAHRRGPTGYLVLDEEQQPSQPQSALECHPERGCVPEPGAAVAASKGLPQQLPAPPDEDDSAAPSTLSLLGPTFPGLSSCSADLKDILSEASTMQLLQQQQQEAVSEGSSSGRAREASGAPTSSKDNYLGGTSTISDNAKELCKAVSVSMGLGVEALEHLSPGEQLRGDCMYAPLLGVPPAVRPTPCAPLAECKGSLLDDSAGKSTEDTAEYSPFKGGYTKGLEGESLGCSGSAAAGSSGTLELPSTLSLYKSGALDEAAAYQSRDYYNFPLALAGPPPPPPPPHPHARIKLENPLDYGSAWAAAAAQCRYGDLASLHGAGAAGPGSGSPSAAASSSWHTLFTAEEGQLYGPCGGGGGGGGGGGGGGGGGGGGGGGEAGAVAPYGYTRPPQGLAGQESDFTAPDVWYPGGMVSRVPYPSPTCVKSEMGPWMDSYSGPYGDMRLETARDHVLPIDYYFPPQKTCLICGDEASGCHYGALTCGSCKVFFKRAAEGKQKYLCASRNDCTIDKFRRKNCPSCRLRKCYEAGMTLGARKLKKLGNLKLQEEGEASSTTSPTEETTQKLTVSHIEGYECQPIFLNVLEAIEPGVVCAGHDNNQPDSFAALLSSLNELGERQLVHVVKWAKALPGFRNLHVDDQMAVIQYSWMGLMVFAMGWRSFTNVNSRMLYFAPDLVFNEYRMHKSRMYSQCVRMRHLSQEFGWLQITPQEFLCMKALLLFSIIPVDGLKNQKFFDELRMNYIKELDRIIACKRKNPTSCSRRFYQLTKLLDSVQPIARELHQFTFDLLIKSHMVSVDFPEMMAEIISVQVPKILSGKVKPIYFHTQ
Outline: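 Using human MDA-kb2 cells with an MMTV promoter–luciferase construct (AR and GR response elements), agonist activity is scored under 3.0uM nilutamide (final) co-treatment; 16hr incubation, 37C, luminescence readout via ONE-Glo.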

Row | SMILES | Potency | activation
1 | Nc1c(Cl)cc(Cl)cc1[N+](=O)[O-] | inactive | 
2 | BrC(Br)C(Br)Br | inactive | 
3 | O=C(Oc1ccccc1)c1ccc2ccccc2c1O | inactive | 
4 | COC(=O)CC(C(C)=O)C(=O)OC (configuration not stated) | inactive | 
5 | O=C(c1ccccc1)c1ccc(O)cc1 | inactive | 
6 | CCCCCCCCCCCCCOS(=O)(=O)O | inactive | 
7 | CCC(Cl)CC(Cl)C(Cl)C(Cl)C(Cl)C(C)Cl (configuration not stated) |  | 4.69% [at 19 µM] (inactive)

tested on: not listed separately; assay: qHTS assay to identify small molecule antagonists of the estrogen receptor beta (ER-beta) signaling pathway - cell viability counter screen (AID 1259382; active = well fitted cell-killing curve with a large enough effect in the repeat runs; also: nearly all actives have a fitted effect of over 55% in size); conditions: ER-beta-UAS-bla HEK293T viability, CellTiter-Glo luminescence, 16 h; series mostly up to 92.4 µM
Outline: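 Agonist-stimulated (1nM E2) ER-beta-UAS-bla HEK293T cells are incubated with library compounds for 16 hr at 37C. Cell viability is then assessed in the reporter-assay wells by adding CellTiter-Glo and reading luminescence after 30 min.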

Row | SMILES | Potency | activity change, negative = cytotoxicity
8 | O=C1NC(=O)c2cccc3cccc1c23 | inactive | 
9 | Cc1ccc(NC(=O)N(C)C)cc1NC(=O)N(C)C | inactive | 
10 | O=[N+]([O-])C1(Br)COCOC1 | inactive | 
11 | O=C(O)c1cccc(Oc2ccccc2)c1 | inactive | 
12 | Nc1c(Cl)cc(Cl)cc1[N+](=O)[O-] | inactive | 
13 | C=C(C)c1ccccc1 | inactive | 
14 | N[C@@H](Cc1cc(I)c(O)c(I)c1)C(=O)O | inactive | 
15 | CCCCCc1ccco1 | inactive | 
16 | CSCC[C@H](NC(=O)[C@H](Cc1c[nH]c2ccccc12)NC(=O)CCNC(=O)OC(C)(C)C)C(=O)N[C@@H](CC(=O)O)C(=O)N[C@@H](Cc1ccccc1)C(N)=O | inactive | 
17 | CCCCCCOC(=O)CCCCC | inactive | 
18 | O=C(Nc1ccc(C(=O)O)c(O)c1)c1ccccc1 | inactive | 
19 | COC(OC)OC | inactive | 
20 | CC(C)COC(=O)COc1cc(Cl)c(Cl)cc1Cl | inactive | 
21 | BrC(Br)C(Br)Br | inactive | 
22 | O=c1[nH][nH]c(=O)c2cc([N+](=O)[O-])ccc12 | inactive | 
23 | C1CCCCC1 | inactive | 
24 | O=C(Oc1ccccc1)c1ccc2ccccc2c1O | inactive | 
25 | NC(=O)c1ccccc1[N+](=O)[O-] | inactive | 
26 | Cc1ccc(N(CCO)CCO)cc1 | inactive | 
27 | CC[C@H]1OC(=O)[C@H](C)[C@@H](O[C@H]2C[C@@](C)(OC)[C@@H](O)[C@H](C)O2)[C@H](C)[C@@H](O[C@@H]2O[C@H](C)C[C@H](N(C)C)[C@H]2O)[C@](C)(O)C[C@@H](C)CN(C)[C@H](C)[C@@H](O)[C@]1(C)O | inactive | 
28 | SCCc1cnccn1 | inactive | 
29 | O=S(=O)(O)CO | inactive | 
30 | CC(CCc1ccc(O)cc1)NCCc1ccc(O)c(O)c1 (configuration not stated) | inactive | 
31 | Oc1ccc2c(c1)Cc1ccccc1-2 | inactive | 
32 | O=C(O)CO | inactive | 
33 | CCC(Cl)CC(Cl)C(Cl)C(Cl)C(Cl)C(C)Cl (configuration not stated) |  | -4.67% [at 19 µM] (inactive)
34 | ClC1=C(Cl)C1(Cl)Cl | inactive | 
35 | CCSC(=O)N(CC)CC | inactive | 

target: Estrogen receptor (Homo sapiens) (UniProt P03372); assay: qHTS assay to identify small molecule agonists of the estrogen receptor alpha (ER-alpha) signaling pathway in the presence of an antagonist (AID 1259383); conditions: VM7Luc4E2 cells, ERE-luciferase, +ICI-182,780, 22 h; series mostly up to 92.4 µM; also: top concentration of the series differs between compounds; nearly all actives have a fitted effect of over 15% in size
Sequence (P03372 whole entry, looked up): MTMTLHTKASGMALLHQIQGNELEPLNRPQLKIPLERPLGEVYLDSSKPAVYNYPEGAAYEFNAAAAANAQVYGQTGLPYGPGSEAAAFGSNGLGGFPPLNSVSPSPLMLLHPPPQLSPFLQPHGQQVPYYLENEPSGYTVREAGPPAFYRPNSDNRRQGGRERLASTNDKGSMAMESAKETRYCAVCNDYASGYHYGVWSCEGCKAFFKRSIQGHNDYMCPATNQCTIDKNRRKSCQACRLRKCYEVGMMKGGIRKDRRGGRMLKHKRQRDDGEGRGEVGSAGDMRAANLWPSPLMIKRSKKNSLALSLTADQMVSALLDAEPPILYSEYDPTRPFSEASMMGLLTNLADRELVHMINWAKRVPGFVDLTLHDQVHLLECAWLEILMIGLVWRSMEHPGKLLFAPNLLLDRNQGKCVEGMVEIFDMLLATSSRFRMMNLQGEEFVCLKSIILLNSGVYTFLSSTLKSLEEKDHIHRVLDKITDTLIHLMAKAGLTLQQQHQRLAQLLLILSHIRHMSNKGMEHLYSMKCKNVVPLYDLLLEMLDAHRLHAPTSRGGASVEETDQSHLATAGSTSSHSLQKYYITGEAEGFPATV
Outline: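 Using VM7Luc4E2 cells seeded 24hr before treatment, antagonist ICI-182,780 (10.0nM final) was added, followed by compounds at 15 concentrations. Plates incubated 22hr; ONE-Glo luminescence quantified reporter activity.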

Row | SMILES | Potency
36 | O=C1NC(=O)c2cccc3cccc1c23 | inactive
37 | Cc1ccc(NC(=O)N(C)C)cc1NC(=O)N(C)C | inactive
38 | O=[N+]([O-])C1(Br)COCOC1 | inactive
39 | O=C(O)c1cccc(Oc2ccccc2)c1 | inactive
40 | N[C@@H](Cc1cc(I)c(O)c(I)c1)C(=O)O | inactive
41 | CSCC[C@H](NC(=O)[C@H](Cc1c[nH]c2ccccc12)NC(=O)CCNC(=O)OC(C)(C)C)C(=O)N[C@@H](CC(=O)O)C(=O)N[C@@H](Cc1ccccc1)C(N)=O | inactive
42 | O=C(Nc1ccc(C(=O)O)c(O)c1)c1ccccc1 | inactive
43 | COC(OC)OC | inactive
44 | CC(C)COC(=O)COc1cc(Cl)c(Cl)cc1Cl | inactive
45 | O=c1[nH][nH]c(=O)c2cc([N+](=O)[O-])ccc12 | inactive
46 | COC(=O)CC(C(C)=O)C(=O)OC (configuration not stated) | inactive
47 | NC(=O)c1ccccc1[N+](=O)[O-] | inactive
48 | Cc1ccc(N(CCO)CCO)cc1 | inactive
49 | CC[C@H]1OC(=O)[C@H](C)[C@@H](O[C@H]2C[C@@](C)(OC)[C@@H](O)[C@H](C)O2)[C@H](C)[C@@H](O[C@@H]2O[C@H](C)C[C@H](N(C)C)[C@H]2O)[C@](C)(O)C[C@@H](C)CN(C)[C@H](C)[C@@H](O)[C@]1(C)O | inactive
50 | CC(CCc1ccc(O)cc1)NCCc1ccc(O)c(O)c1 (configuration not stated) | inactive
51 | O=C(O)CO | inactive
52 | ClC1=C(Cl)C1(Cl)Cl | inactive
53 | Cc1ccc(Nc2c(F)cccc2Cl)c(CC(=O)O)c1 | inactive
54 | CCSC(=O)N(CC)CC | inactive
55 | CCN(Cc1cccc(S(=O)(=O)O)c1)c1ccc(C(=C2C=CC(=[N+](CC)Cc3cccc(S(=O)(=O)O)c3)C=C2)c2ccccc2S(=O)(=O)[O-])cc1 | inactive
56 | CCCCCCCCCCCSCC(=O)O | inactive

tested on: not listed separately; assay: qHTS assay to identify small molecule agonists or antagonists of the thyroid stimulating hormone receptor (TSHR) signaling pathway - wild type cell line counter screen (AID 1259384); conditions: HEK293 wild type, cAMP HTRF counter-screen; series mostly up to 92.4 µM
Outline: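 Counter screen in untransfected Hek293: compounds (15-point titration, triplicate) plus phosphodiesterase inhibitor Ro20-1724 added after 18 h plating; 30 min RT. Intracellular cAMP via competitive d2/cryptate immunoassay, 1 h incubation.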

Row | SMILES | Potency | cAMP activity change
57 | O=C1NC(=O)c2cccc3cccc1c23 | inactive | 
58 | Cc1ccc(NC(=O)N(C)C)cc1NC(=O)N(C)C | inactive | 
59 | O=[N+]([O-])C1(Br)COCOC1 | inactive | 
60 | O=C(O)c1cccc(Oc2ccccc2)c1 | inactive | 
61 | Nc1c(Cl)cc(Cl)cc1[N+](=O)[O-] | inactive | 
62 | C=C(C)c1ccccc1 | inactive | 
63 | N[C@@H](Cc1cc(I)c(O)c(I)c1)C(=O)O | inactive | 
64 | CCCCCc1ccco1 | inactive | 
65 | CSCC[C@H](NC(=O)[C@H](Cc1c[nH]c2ccccc12)NC(=O)CCNC(=O)OC(C)(C)C)C(=O)N[C@@H](CC(=O)O)C(=O)N[C@@H](Cc1ccccc1)C(N)=O | inactive | 
66 | CCCCCCOC(=O)CCCCC | inactive | 
67 | O=C(Nc1ccc(C(=O)O)c(O)c1)c1ccccc1 | inactive | 
68 | COC(OC)OC | inactive | 
69 | CC(C)COC(=O)COc1cc(Cl)c(Cl)cc1Cl | inactive | 
70 | BrC(Br)C(Br)Br | inactive | 
71 | O=c1[nH][nH]c(=O)c2cc([N+](=O)[O-])ccc12 | inactive | 
72 | C1CCCCC1 | inactive | 
73 | O=C(Oc1ccccc1)c1ccc2ccccc2c1O | inactive | 
74 | COC(=O)CC(C(C)=O)C(=O)OC (configuration not stated) | inactive | 

Row | SMILES | Potency | cAMP activity change
75 | NC(=O)c1ccccc1[N+](=O)[O-] | inactive | 
76 | Cc1ccc(N(CCO)CCO)cc1 | inactive | 
77 | CC[C@H]1OC(=O)[C@H](C)[C@@H](O[C@H]2C[C@@](C)(OC)[C@@H](O)[C@H](C)O2)[C@H](C)[C@@H](O[C@@H]2O[C@H](C)C[C@H](N(C)C)[C@H]2O)[C@](C)(O)C[C@@H](C)CN(C)[C@H](C)[C@@H](O)[C@]1(C)O | inactive | 
78 | SCCc1cnccn1 | inactive | 
79 | Cc1ccc(N(CC2=NCCN2)c2cccc(O)c2)cc1 | inactive | 
80 | O=S(=O)(O)CO | inactive | 
81 | O=C(c1ccccc1)c1ccc(O)cc1 | inactive | 
82 | CC(CCc1ccc(O)cc1)NCCc1ccc(O)c(O)c1 (configuration not stated) | inactive | 
83 | Oc1ccc2c(c1)Cc1ccccc1-2 | inactive | 
84 | O=C(O)CO | inactive | 
85 | CCCCCCCCCCCCCOS(=O)(=O)O | inactive | 
86 | CCC(Cl)CC(Cl)C(Cl)C(Cl)C(Cl)C(C)Cl (configuration not stated) |  | 4.41% [at 18.9 µM, stronger effect = higher value] (inactive)
87 | COc1cc(NCc2ccc3nc(N)nc(N)c3c2C)cc(OC)c1OC | inactive | 
88 | ClC1=C(Cl)C1(Cl)Cl | inactive | 
89 | Cc1ccc(Nc2c(F)cccc2Cl)c(CC(=O)O)c1 | inactive | 
90 | CCSC(=O)N(CC)CC | inactive | 
91 | CC(C)C(=O)OCCOc1ccccc1 | inactive | 
92 | CCCCCCCCCCCSCC(=O)O | inactive | 
